Experimental data reported in PubChem BioAssay (NCATS).

What follows are compounds tested against Glucocorticoid receptor (Homo sapiens) (UniProt P04150) (assay: GR-GFP Redistribution (AID 450;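 active = compounds whose dose series gives a full or clear partial fitted curve of increased nuclear translocation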)). Conditions: U2OS GR-GFP nuclear translocation, laser cytometry, 2 h.
Potency is read from the fitted curve at half-maximal effect.

Sequence of Glucocorticoid receptor (Homo sapiens) (P04150 whole entry, looked up, the tested form may be a part): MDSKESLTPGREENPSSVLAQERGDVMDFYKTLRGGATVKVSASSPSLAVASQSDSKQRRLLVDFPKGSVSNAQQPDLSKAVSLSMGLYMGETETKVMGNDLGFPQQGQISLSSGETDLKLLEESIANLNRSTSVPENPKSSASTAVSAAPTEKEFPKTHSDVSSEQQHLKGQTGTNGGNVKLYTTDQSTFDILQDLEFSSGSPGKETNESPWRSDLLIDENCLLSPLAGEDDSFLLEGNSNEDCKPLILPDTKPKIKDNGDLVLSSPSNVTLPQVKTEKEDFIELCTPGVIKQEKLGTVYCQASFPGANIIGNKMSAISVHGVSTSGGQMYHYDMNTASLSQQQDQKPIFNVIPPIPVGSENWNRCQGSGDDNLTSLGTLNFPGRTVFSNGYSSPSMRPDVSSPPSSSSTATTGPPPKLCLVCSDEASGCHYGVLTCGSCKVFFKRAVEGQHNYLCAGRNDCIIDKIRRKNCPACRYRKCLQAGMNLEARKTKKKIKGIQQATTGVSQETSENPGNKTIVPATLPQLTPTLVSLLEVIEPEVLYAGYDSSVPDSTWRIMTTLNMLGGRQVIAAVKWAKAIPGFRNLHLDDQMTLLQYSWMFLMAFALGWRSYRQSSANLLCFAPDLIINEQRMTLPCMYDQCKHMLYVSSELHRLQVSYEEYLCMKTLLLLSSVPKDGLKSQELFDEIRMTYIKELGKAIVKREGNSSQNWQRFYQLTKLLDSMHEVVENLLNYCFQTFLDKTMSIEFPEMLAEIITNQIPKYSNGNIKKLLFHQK

Potency, inactive:
Cc1ccccc1-c1cncnc1NCc1ccccc1 > 46 µM
CN(C)C(=O)c1ccc(-c2cc(NCc3cccnc3)ncn2)cc1 > 46 µM
Cc1noc(C)c1-c1cc(NCc2cccnc2)ncn1 > 46 µM
c1nc(NC2CCNCC2)c2cc(-c3ccoc3)ccc2n1 > 46 µM
Fc1ccc(Nc2ncncc2-c2ccccc2C(F)(F)F)cc1 > 46 µM
COc1ccc(-c2nc3cnc(Oc4ccccc4)nc3n(CCC#N)c2=O)cc1 > 9.22 µM
COc1ccc(-c2nc3cnc(N4CCN(C)CC4)nc3n(Cc3cccs3)c2=O)cc1 > 9.22 µM
COc1ccc(-n2c(=O)c(-c3ccc(F)cc3)nc3cnc(N4CCOCC4)nc32)cc1 > 9.22 µM
COCCn1c(=O)cnc2cnc(Oc3ccc(OC)cc3)nc21 > 9.22 µM
O=c1c(-c2ccc(F)cc2)nc2cnc(Oc3ccccc3)nc2n1C1CC1 > 9.22 µM
COc1ccc(Oc2ncc3nc(C)c(=O)n(C[C@H]4CCCO4)c3n2)cc1 > 9.22 µM
CCNc1ncc2nc(-c3cccs3)c(=O)n(C)c2n1 > 9.22 µM
COCCNc1nc(-c2ccccc2Cl)nc2ccccc12 > 46 µM
CN(C)c1ccc(-c2ccc3ncnc(N(C)C)c3c2)cc1 > 46 µM
COCCn1c(=O)c(C)nc2cnc(N(C)C)nc21 > 9.22 µM
COCCNc1ncnc2ccc(-c3cccc(NS(C)(=O)=O)c3)cc12 > 46 µM
CC(=O)NCCNc1ncncc1-c1ccc(N(C)C)cc1 > 46 µM
COc1ccc(Oc2ncc3nc(-c4ccc(OC)cc4)c(=O)n(C)c3n2)cc1 > 9.22 µM
Cc1ccccc1-c1nccc(NCc2cccs2)n1 > 46 µM
Cc1cccc(CNc2cc(-c3c(C)noc3C)ncn2)c1 > 46 µM
O=c1cnc2cnc(Oc3cccc(Cl)c3)nc2n1C[C@H]1CCCO1 > 9.22 µM
CS(=O)(=O)Nc1cccc(-c2ccc3ncnc(NC4CC4)c3c2)c1 > 46 µM
COc1ccc(-n2c(=O)cnc3cnc(N(C)C)nc32)cc1 > 9.22 µM
COc1cccc(Nc2ncc3nc(C)c(=O)n(C4CC4)c3n2)c1 > 9.22 µM
COc1ccc2[nH]cc(CCNc3ncnc4ccc(-c5cccnc5)cc34)c2c1 > 46 µM
CC(=O)NCCNc1ncnc2ccc(-c3ccoc3)cc12 > 46 µM
c1csc(CNc2ncnc3ccc(-c4ccoc4)cc23)c1 > 46 µM
COCCn1c(=O)c(C)nc2cnc(Oc3ccc(OC)cc3)nc21 > 9.22 µM
c1cncc(CNc2ncncc2-c2cccnc2)c1 > 46 µM
CN(C)C(=O)c1ccc(-c2cc(Nc3ccccc3)ncn2)cc1 > 46 µM
COCCNc1ncnc2ccc(-c3ccoc3)cc12 > 46 µM
COc1cccc(Cn2c(=O)cnc3cncnc32)c1 > 9.22 µM
CCNc1ncc2nc(-c3cn(C)c4ccccc34)c(=O)n(C)c2n1 > 9.22 µM
COc1ccc(-c2nc3cnc(Oc4cccc(Cl)c4)nc3n(C3CC3)c2=O)cc1 > 9.22 µM

What follows are compounds tested against Glucocorticoid receptor (Homo sapiens) (UniProt P04150) (assay: GR-EFC Redistribution (AID 451)). Conditions: CHO-K1 GR-EFC translocation, beta-gal luminescence, 2 h.
In short: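 Translocation of GR-ED fusion to nuclear EA restores b-gal, read by luminescence after 1 h room-temperature detection. Engineered CHO-K1 biosensor cells, 1,000/well, exposed 2 h at 37 C to titrations up to 46 uM final.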

Potency, inactive:
Cc1ccccc1-c1cncnc1NCc1ccccc1 > 46 µM
CN(C)C(=O)c1ccc(-c2cc(NCc3cccnc3)ncn2)cc1 > 46 µM
Cc1noc(C)c1-c1cc(NCc2cccnc2)ncn1 > 46 µM
CN(C)c1ncc2nc(-c3cc(F)cc(F)c3)c(=O)n(CCC#N)c2n1 > 46 µM
c1nc(NC2CCNCC2)c2cc(-c3ccoc3)ccc2n1 > 46 µM
Fc1ccc(Nc2ncncc2-c2ccccc2C(F)(F)F)cc1 > 46 µM
COc1ccc(-c2nc3cnc(Oc4ccccc4)nc3n(CCC#N)c2=O)cc1 > 46 µM
COc1ccc(-c2nc3cnc(N4CCN(C)CC4)nc3n(Cc3cccs3)c2=O)cc1 > 46 µM
COc1ccc(-n2c(=O)c(-c3ccc(F)cc3)nc3cnc(N4CCOCC4)nc32)cc1 > 46 µM
Cc1noc(C)c1-c1nccc(N2CCOCC2)n1 > 46 µM
COc1ccccc1CCn1c(=O)c(-c2cccc(F)c2)nc2cncnc21 > 46 µM
O=c1c(-c2ccc(F)cc2)nc2cnc(Oc3ccccc3)nc2n1C1CC1 > 46 µM
COc1ccc(Oc2ncc3nc(C)c(=O)n(C[C@H]4CCCO4)c3n2)cc1 > 46 µM
CCNc1ncc2nc(-c3cccs3)c(=O)n(C)c2n1 > 46 µM
COCCNc1nc(-c2ccccc2Cl)nc2ccccc12 > 46 µM
CN(C)c1ccc(-c2ccc3ncnc(N(C)C)c3c2)cc1 > 46 µM
COCCn1c(=O)c(C)nc2cnc(N(C)C)nc21 > 46 µM
COCCNc1ncnc2ccc(-c3cccc(NS(C)(=O)=O)c3)cc12 > 46 µM
CC(=O)NCCNc1ncncc1-c1ccc(N(C)C)cc1 > 46 µM
COc1ccc(Oc2ncc3nc(-c4ccc(OC)cc4)c(=O)n(C)c3n2)cc1 > 46 µM
CN1CCN(c2ncc3nc(-c4ccc(Cl)cc4)c(=O)n(-c4ccccc4)c3n2)CC1 > 46 µM
CN1CCN(c2ccnc(-c3ccoc3)n2)CC1 > 46 µM
Cc1ccccc1-c1nccc(NCc2cccs2)n1 > 46 µM
Cc1cccc(CNc2cc(-c3c(C)noc3C)ncn2)c1 > 46 µM
O=c1cnc2cnc(Oc3cccc(Cl)c3)nc2n1C[C@H]1CCCO1 > 46 µM
CS(=O)(=O)Nc1cccc(-c2ccc3ncnc(NC4CC4)c3c2)c1 > 46 µM
COc1ccc(-n2c(=O)cnc3cnc(N(C)C)nc32)cc1 > 46 µM
COc1cccc(Nc2ncc3nc(C)c(=O)n(C4CC4)c3n2)c1 > 46 µM
COc1ccc2[nH]cc(CCNc3ncnc4ccc(-c5cccnc5)cc34)c2c1 > 46 µM
CC(=O)NCCNc1ncnc2ccc(-c3ccoc3)cc12 > 46 µM
CNc1ncnc2ccc(-c3ccccc3CN(C)C)cc12 > 46 µM
c1csc(CNc2ncnc3ccc(-c4ccoc4)cc23)c1 > 46 µM
c1cncc(CNc2ncncc2-c2cccnc2)c1 > 46 µM
CN(C)C(=O)c1ccc(-c2cc(Nc3ccccc3)ncn2)cc1 > 46 µM
COCCNc1ncnc2ccc(-c3ccoc3)cc12 > 46 µM
COc1cccc(Cn2c(=O)cnc3cncnc32)c1 > 46 µM
CCNc1ncc2nc(-c3cn(C)c4ccccc34)c(=O)n(C)c2n1 > 46 µM
COc1ccc(-c2nc3cnc(Oc4cccc(Cl)c4)nc3n(C3CC3)c2=O)cc1 > 46 µM
